Bioassay records (PubChem BioAssay)
RORg inh: qHTS for inhibitors of ROR gamma transcriptional activity | Nuclear receptor ROR-gamma (Mus musculus), P51450 | Drosophila S2 Gal4-RORgamma UAS-luciferase reporter, 20 h | Potency, µM (highest dose often 53.6 µM), hits mostly inhibitors | actives 5.4% (n = 310,000) | AID 2551, 2010; note: nearly all actives have a fitted effect of over 60% in size
Target sequence (P51450 whole entry, looked up, the tested form may be a part): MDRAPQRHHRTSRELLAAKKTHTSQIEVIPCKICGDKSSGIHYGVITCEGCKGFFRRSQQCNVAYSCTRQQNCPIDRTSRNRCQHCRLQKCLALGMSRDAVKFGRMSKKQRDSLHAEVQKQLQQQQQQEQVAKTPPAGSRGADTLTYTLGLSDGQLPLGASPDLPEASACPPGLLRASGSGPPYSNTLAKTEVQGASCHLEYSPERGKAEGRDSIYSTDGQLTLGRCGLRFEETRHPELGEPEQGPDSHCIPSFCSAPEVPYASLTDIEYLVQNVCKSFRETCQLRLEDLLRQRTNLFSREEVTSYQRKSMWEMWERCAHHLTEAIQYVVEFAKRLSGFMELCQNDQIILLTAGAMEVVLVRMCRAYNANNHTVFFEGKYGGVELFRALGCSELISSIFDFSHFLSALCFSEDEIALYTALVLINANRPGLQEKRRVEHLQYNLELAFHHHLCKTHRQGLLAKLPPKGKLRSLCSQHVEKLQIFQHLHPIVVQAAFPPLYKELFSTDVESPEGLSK
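Read-out: Photinus luciferase luminescence; inhibitors lower reporter signal. Insect Schneider cells with Gal4-ROR gamma fusion under metallothionein promoter, UAS reporter; 700 uM final copper sulfate induction, 20 hr, ambient temperature.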
Integrin act MD: qHTS for Activators of Integrin-Mediated Alleviation for Muscular Dystrophy | alpha7betagal myoblasts, beta-gal FDG fluorescence, 48 h | Potency, µM (series often up to 38.3 µM), most hits filed as activators | actives 0.064% (n = 350,000); note: nearly all actives have a fitted effect of over 60% in size
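Alpha7betagal+/- myoblasts (passage 13) were plated 16-24 hr, then exposed to compounds (1:260 dilution of DMSO stock) for 48 hours at 37C. After MPER lysis, β-galactosidase reporter activity was read as FDG fluorescence (ex 480/em 540) after 30 minutes.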
VP16 counter: VP16 counterscreen qHTS for inhibitors of ROR gamma transcriptional activity; Drosophila S2 Gal4-VP16 UAS-luciferase, luminescence, 20 h; actives 3.5% (n = 310,000); Potency, µM (doses to about 53.6 µM), most hits filed as inhibitors;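 note: Gal4-VP16 expression switched on by copper sulfate through the metallothionein promoter; nearly all actives have a fitted effect of over 50% in size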
Chronic BCR inh: qHTS Assay to Find Inhibitors of Chronic Active B-Cell Receptor Signaling. ABC-DLBCL IkBa-CBG/CBR reporter, luminescence ratio, 4 h. Potency, µM (doses to about 46.1 µM), actives largely listed as inhibitors. actives 0.05% (n = 340,000); active = well fitted inhibition curve with a large enough effect in the signal ratio, with a control signal flat, not every such curve was filed as active; inconclusive = small, poorly fitted or top-dose-only effect, or effect the other way, or a change in a side signal; the % refers to the signal ratio
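Doxycycline induced both beetle luciferases in TMD8 lymphoma cells; IKK-driven degradation limits the IkappaBalpha-fused green signal, while red luminescence normalises for cell number and nonspecific effects. Compounds tested up to 46 uM, 4 hrs.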
Mito fusion yeast: qHTS Assay for Small Molecule Inhibitors of Mitochondrial Division or Activators of Mitochondrial Fusion; S. cerevisiae fusion-defective mutant growth rescue, CellTiterGlo 48 h; Potency, µM (series often up to 46.1 µM), most hits filed as activators; actives 0.23% (n = 320,000); AID 485298, 2010; note: nearly all actives have a fitted effect of over 45% in size
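S. cerevisiae fusion-defective temperature-sensitive mutants (e.g. fzo1-1, mgm1-5) grown 48 h at 37C in YPEG (ethanol/glycerol non-fermentable) medium with 23 nl compound per well; growth rescue read as CellTiterGlo luminescence.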
uPA generation: qHTS for Inhibitors of Cell Surface uPA Generation | cell surface uPA generation assay, qHTS | AID 540303, 2011 | Potency, µM (titrated, usually from 38.3 µM), most hits filed as inhibitors | actives 0.31% (n = 330,000); active = well fitted inhibition curve with a large enough effect; inconclusive = small, poorly fitted or top-dose-only effect; inactive = no such curve, though single readings can be large or run the other way; tested in mouse RAW 264.7 cells; note: nearly all actives have a fitted effect of over 55% in size
Large screens that a line does not name were inactive; ! = not confirmed by another sample. Only some compounds are listed: those with a hit (about 5.5% of all), similar ones and a draw of the others. Unless noted, calls come from the whole dose curve; as a rule, active = well fitted curve in the direction sought with a large enough effect; inconclusive = small, poorly fitted or top-dose-only effect, or another doubt; inactive = no such curve, though single readings can be large; an effect the other way counts as inactive or inconclusive.

Cn1nnc(NC(=S)NC(=O)c2cccs2)n1	RORg inh 8.9µM, VP16 counter 13µM
CN(Cc1ccc(Cl)c(Cl)c1)C(=O)c1cccc(S(=O)(=O)N2CCN(Cc3ccccc3)CC2)c1	Chronic BCR inh inconclusive, uPA generation inconclusive (no result: RORg inh, VP16 counter)
c1ccc(-c2nc(NCC3CCCO3)c3ccccc3n2)nc1 (stereo not given)	RORg inh 1.58µM, VP16 counter 7.08µM
Cc1c(Cl)cccc1NC(=S)Nn1cnnc1	RORg inh inconclusive
Cc1ccc2nc(N(CCCN(C)C)C(=O)c3ccc(S(=O)(=O)N4CCCCCC4)cc3)sc2c1	RORg inh 11µM, VP16 counter inconclusive, Chronic BCR inh inconclusive
Cc1cc(-c2nnc(SCC(=O)Nc3ccccn3)o2)no1	none
COc1cc2oc3cc(C#Cc4ccc(N)cc4)ccc3c(=O)c2cc1OC	uPA generation 4µM (no result: RORg inh, VP16 counter, Chronic BCR inh, Mito fusion yeast)
COC(=O)c1ccc(NC(=O)CNC(=O)C2CCCCC2)cc1	none
Cc1ccn2c(NC3CCCC3)c(-c3ccsc3)nc2c1	RORg inh 11µM, Chronic BCR inh inconclusive
COC(=O)c1ccccc1NC(=S)NC(=O)c1ccc(C)cc1	RORg inh 16µM, VP16 counter inconclusive, Chronic BCR inh inconclusive
CCOC(=O)C1=C(COC(=O)/C=C/c2cccc(F)c2)NC(=O)NC1C (stereo not given)	none (no result: RORg inh, VP16 counter, Mito fusion yeast)
CCOC(=O)N1CCN(C(=O)C(C)N(c2ccc(Oc3ccccc3)cc2)S(C)(=O)=O)CC1 (stereo not given)	Chronic BCR inh inconclusive (no result: VP16 counter)
N#CC(c1cccc(Cl)c1)c1ccc2c(C(F)(F)F)cc(C(F)(F)F)nc2n1 (stereo not given)	RORg inh 5µM, VP16 counter 4µM (no result: Chronic BCR inh)
CC(C)C[C@H](NC(=O)c1[nH]cnc1C(=O)N[C@@H](C)c1ccccc1)C(=O)OC(C)(C)C	RORg inh 0.63µM, VP16 counter 0.63µM, Chronic BCR inh inconclusive, uPA generation inconclusive
C/C(=N\NC(=O)c1cc(C)nc2ccccc12)c1ccco1	Chronic BCR inh inconclusive
CCCCC[C@]12Cc3ccccc3C(O1)c1c(cc(C)oc1=O)O2	none (no result: Integrin act MD, uPA generation)
CCN(CC)CCn1c2ccccc2c2cnc(N)c(C#N)c21	RORg inh 0.18µM, Chronic BCR inh inconclusive
COc1ccc(/C=N/NC(=O)C2C3CCCCC32C)cc1OC (stereo not given)	Chronic BCR inh inconclusive
O=C(O)c1ccccc1Nc1ccccc1	Mito fusion yeast 23.1µM! (no result: Integrin act MD)
COc1ccc(C(=O)Nc2cc(OC)cc3cccnc23)cc1	Chronic BCR inh inconclusive
CCCn1c2ccccc2c2nc3ccccc3nc21	Chronic BCR inh inconclusive
Nc1ncnc2c1cnn2-c1ccccc1	Chronic BCR inh inconclusive
CCOC(=O)N=Nc1c(O)n(Cc2ccccc2)c2ccccc12	RORg inh inconclusive, Integrin act MD inconclusive, Mito fusion yeast inconclusive
COCCn1c(=O)c(-c2ccccc2)nc2cnc(Oc3ccc(OC)cc3)nc21	RORg inh inconclusive (no result: Integrin act MD, Chronic BCR inh, Mito fusion yeast, uPA generation)
C=CCNc1nc(N)c([N+](=O)[O-])c(Nc2ccccc2OC)n1	none
O=c1c2cc(N3CCOCC3)ccc2[nH]c(=S)n1CCCN1CCCCCC1	none
CCN(C(=S)NCc1ccccc1)c1ccccc1	RORg inh 14.1µM
O=C1C2C(C(=O)N1/N=C/c1ccc(N3CCCCC3)o1)C1C=CC2C12CC2 (stereo not given)	VP16 counter 3.2µM
CCOC(=O)C1=C(C)C/C(=N\NC(=O)c2ccccc2O)CC1	RORg inh 5µM, Integrin act MD inconclusive, VP16 counter 10µM, Chronic BCR inh inconclusive
Cc1ccc(/C=N/NC(=O)c2nnn(-c3nonc3N)c2CSc2ccccc2)o1	RORg inh 7.1µM, VP16 counter 11µM
CCCCn1c(=S)[nH]c2ccc(N3CCOCC3)cc2c1=O	RORg inh 2.24µM, VP16 counter 7.08µM, Chronic BCR inh inconclusive (no result: Integrin act MD, uPA generation)
